Values joined by “and” are separate entries in the source; they are usually repeats but may differ in a detail not shown here. Equal entries are not always repeated. Records with an inconclusive call do not appear. Active and inactive are the calls of the source. Unless noted, the call rests on the fitted dose curve; in most records, active means well fitted curve in the direction sought with a large enough effect in the repeat runs; inconclusive means weak or mixed curves; inactive means no such curve, though single readings can be large; an effect the other way counts as inactive or inconclusive.
Assays:
[1] = qHTS assay to identify small molecule antagonists of the glucocorticoid receptor (GR) signaling pathway - cell viability counter screen (AID 720693); further: nearly all actives have a fitted effect of over 55% in size
[2] = qHTS assay for identifying genotoxic compounds that show differential cytotoxicity against isogenic chicken DT40 cell lines with known DNA damage response pathways - Rev3 mutant cell line (AID 743014); further: nearly all actives have a fitted effect of over 55% in size; further: potency means the concentration at half of the fitted maximal effect
[3] = qHTS assay for identifying genotoxic compounds that show differential cytotoxicity against isogenic chicken DT40 cell lines with known DNA damage response pathways - Rad54/Ku70 mutant cell line (AID 743015); further: nearly all actives have a fitted effect of over 60% in size; further: potency means the concentration at half of the fitted maximal effect
[4] = qHTS assay to identify small molecule antagonists of the androgen receptor (AR) signaling pathway - cell viability counter screen (AID 743033; further: nearly all actives have a fitted effect of over 45% in size)
[5] = qHTS assay to identify small molecule antagonists of the androgen receptor (AR) signaling pathway using the MDA cell line - cell viability counter screen (AID 743041; further: nearly all actives have a fitted effect of over 45% in size)
In short: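 Viability read by CellTiter-Fluor fluorescence in the same wells as the antagonist screen, added after 15.5 h of a 16 h, 37C exposure. Human breast carcinoma MDA-kb2 AR-luc cells, compounds co-dosed with agonist R1881.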

[6] = qHTS assay to identify small molecule antagonists of the thyroid receptor (TR) signaling pathway - cell viability counter screen (AID 743064); further: nearly all actives have a fitted effect of over 50% in size; further: potency means the concentration at half of the fitted maximal effect
In short: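 Same-well viability check: GH3.TRE-Luc cells stimulated with 1 nM T3 alongside test compound for 23.5 h, followed by CellTiter-Fluor fluorescence.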

[7] = qHTS assay to identify small molecule antagonists of the thyroid receptor (TR) signaling pathway (AID 743065); further: nearly all actives have a fitted effect of over 55% in size; further: potency means the concentration at half of the fitted maximal effect
In short: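 Antagonism measured as loss of luciferase signal in GH3 cells stably carrying a TRE-luciferase reporter, co-treated with compound and T3 (1 nM final) for 23.5 h at 37 C. Viability was read in the same well by CellTiter-Fluor.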

[8] = test system: thyroid hormone receptor (rat, GH3 cells); assay: qHTS assay to identify small molecule agonists of the thyroid receptor (TR) signaling pathway (AID 743066; calls by dose curve)
[9] = molecular target: Estrogen receptor (Homo sapiens) (UniProt P03372); assay: qHTS assay to identify small molecule antagonists of the estrogen receptor alpha (ER-alpha) signaling pathway (AID 743069; active means well fitted curve in the direction sought with a large enough effect in the signal ratio in the repeat runs, not every such curve was filed as active; the % refers to the signal ratio)
Sequence of Estrogen receptor (Homo sapiens) (P03372 whole entry, looked up): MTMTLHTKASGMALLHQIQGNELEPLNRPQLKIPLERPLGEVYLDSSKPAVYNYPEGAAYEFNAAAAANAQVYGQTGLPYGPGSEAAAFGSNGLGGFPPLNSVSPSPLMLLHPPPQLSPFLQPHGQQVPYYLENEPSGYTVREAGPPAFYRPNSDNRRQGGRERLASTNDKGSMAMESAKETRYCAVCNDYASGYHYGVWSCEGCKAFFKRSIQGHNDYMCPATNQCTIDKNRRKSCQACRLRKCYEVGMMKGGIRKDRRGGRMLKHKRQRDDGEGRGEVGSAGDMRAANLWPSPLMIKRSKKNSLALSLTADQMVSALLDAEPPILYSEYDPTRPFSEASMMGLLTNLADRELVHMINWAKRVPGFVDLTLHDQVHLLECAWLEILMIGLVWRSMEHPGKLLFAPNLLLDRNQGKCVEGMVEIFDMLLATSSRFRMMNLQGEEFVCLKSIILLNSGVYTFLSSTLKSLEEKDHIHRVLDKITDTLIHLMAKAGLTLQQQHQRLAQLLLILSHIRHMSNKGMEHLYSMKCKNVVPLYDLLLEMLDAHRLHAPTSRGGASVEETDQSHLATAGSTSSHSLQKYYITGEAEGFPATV
In short: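 Antagonist mode: compounds in DMSO were co-added with 17beta-estradiol to ER-alpha-bla HEK293 cells (2% charcoal-stripped serum) and left 18 h at 37C. Reporter inhibition was measured as FRET fluorescence after 2 h LiveBLAzer substrate at room temperature.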

[10] = qHTS assay to identify small molecule antagonists of the estrogen receptor alpha (ER-alpha) signaling pathway - cell viability counter screen (AID 743074; calls by dose curve;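 further: HEK293 cells carrying ER-alpha-UAS-bla reporter stimulated with 17beta-estradiol; nearly all actives have a fitted effect of over 45% in size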)
[11] = molecular target: Estrogen receptor (Homo sapiens) (UniProt P03372); assay: qHTS assay to identify small molecule agonists of the estrogen receptor alpha (ER-alpha) signaling pathway (AID 743075; calls by dose curve;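 further: HEK293 GripTite cells with ER-alpha and UAS-driven beta-lactamase reporter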)
[12] = molecular target: Estrogen receptor (Homo sapiens) (UniProt P03372); assay: qHTS assay to identify small molecule agonists of the estrogen receptor alpha (ER-alpha) signaling pathway using the BG1 cell line (AID 743079); further: nearly all actives have a fitted effect of over 20% in size; further: potency means the concentration at half of the fitted maximal effect
[13] = qHTS assay to identify small molecule antagonists of the estrogen receptor alpha (ER-alpha) signaling pathway using the BG1 cell line (AID 743080; calls by dose curve;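 further: BG1 cells stimulated with 17beta-estradiol alongside compound; series mostly up to about 70 µM; nearly all actives have a fitted effect of over 25% in size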)
In short: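 After 5 days in phenol-red-free 10% charcoal-stripped FBS medium, BG1-Luc-4E2 cells were seeded, left 24 h at 37 C, co-treated with compounds and 17beta-estradiol for 21.5 h, then assayed for viability and luciferase.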

[14] = qHTS assay to identify small molecule antagonists of the estrogen receptor alpha (ER-alpha) signaling pathway using the BG1 cell line - cell viability counter screen (AID 743081);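 further: compound given together with 17beta-estradiol as the ER stimulus; series mostly up to about 70 µM; nearly all actives have a fitted effect of over 45% in size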
Aromatase (Homo sapiens) = Aromatase (Homo sapiens) (UniProt P11511); assay: qHTS assay to identify aromatase inhibitors (AID 743083); further: series mostly up to about 70 µM; nearly all actives have a fitted effect of over 55% in size
Sequence of Aromatase (Homo sapiens) (P11511 whole entry, looked up): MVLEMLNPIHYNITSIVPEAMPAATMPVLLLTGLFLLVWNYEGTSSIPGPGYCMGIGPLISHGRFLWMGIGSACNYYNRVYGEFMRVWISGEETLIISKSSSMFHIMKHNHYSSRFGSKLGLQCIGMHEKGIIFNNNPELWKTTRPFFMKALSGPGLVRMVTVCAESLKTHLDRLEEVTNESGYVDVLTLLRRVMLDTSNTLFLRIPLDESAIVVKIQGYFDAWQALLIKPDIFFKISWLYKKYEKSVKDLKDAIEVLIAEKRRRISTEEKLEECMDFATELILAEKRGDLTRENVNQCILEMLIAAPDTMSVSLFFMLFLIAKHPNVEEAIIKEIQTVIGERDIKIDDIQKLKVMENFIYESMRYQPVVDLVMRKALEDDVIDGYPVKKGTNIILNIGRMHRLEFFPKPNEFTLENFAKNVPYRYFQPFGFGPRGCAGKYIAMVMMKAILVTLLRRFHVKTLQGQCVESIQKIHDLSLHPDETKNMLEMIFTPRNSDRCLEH

[15] = qHTS assay for identifying genotoxic compounds that show differential cytotoxicity against isogenic chicken DT40 cell lines with known DNA damage response pathways - wild type cell line (AID 743012); further: nearly all actives have a fitted effect of over 60% in size
In short: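 Viability by ATP luminescence (CellTiter-Glo, 30 min RT) after 40 h compound treatment at 37 C/5% CO2, using 300 parental DNA repair-proficient DT40 cells per well.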

[16] = molecular target: Androgen receptor (Homo sapiens) (UniProt P10275); assay: qHTS assay to identify small molecule antagonists of the androgen receptor (AR) signaling pathway (AID 743035; active means well fitted inhibition curve with a large enough effect in the signal ratio in the repeat runs, not every such curve was filed as active; the % refers to the signal ratio)
Sequence of Androgen receptor (Homo sapiens) (P10275 whole entry, looked up): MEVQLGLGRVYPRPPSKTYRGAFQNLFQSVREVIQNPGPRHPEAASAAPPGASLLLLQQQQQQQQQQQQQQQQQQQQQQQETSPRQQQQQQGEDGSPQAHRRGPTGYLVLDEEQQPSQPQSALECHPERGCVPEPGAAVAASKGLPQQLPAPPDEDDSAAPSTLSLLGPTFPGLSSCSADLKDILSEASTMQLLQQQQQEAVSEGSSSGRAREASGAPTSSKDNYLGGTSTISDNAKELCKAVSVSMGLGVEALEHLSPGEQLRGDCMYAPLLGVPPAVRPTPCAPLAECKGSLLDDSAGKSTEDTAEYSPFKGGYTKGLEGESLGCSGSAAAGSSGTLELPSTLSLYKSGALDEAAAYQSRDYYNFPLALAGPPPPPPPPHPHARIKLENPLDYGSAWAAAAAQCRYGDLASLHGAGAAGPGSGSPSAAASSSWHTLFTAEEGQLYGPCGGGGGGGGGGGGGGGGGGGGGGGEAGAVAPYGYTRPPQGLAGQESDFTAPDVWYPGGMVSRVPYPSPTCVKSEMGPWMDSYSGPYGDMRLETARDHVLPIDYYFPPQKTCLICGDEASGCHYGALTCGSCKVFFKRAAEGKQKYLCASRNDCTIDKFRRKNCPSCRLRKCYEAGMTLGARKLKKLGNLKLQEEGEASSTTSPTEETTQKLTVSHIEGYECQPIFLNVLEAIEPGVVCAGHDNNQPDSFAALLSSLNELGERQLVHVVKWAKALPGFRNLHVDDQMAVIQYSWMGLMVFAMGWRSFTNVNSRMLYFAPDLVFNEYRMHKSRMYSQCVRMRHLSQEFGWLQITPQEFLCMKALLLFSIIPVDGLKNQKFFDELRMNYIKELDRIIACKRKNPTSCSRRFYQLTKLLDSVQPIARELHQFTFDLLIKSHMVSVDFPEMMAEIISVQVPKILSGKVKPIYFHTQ
In short: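 Antagonist mode: AR-bla HEK293 cells co-treated with test compounds and agonist R1881 for 16 h at 37C, 5% CO2. Beta-lactamase activity read as FRET fluorescence after 2 h room-temperature substrate loading.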

[17] = molecular target: Androgen receptor (Homo sapiens) (UniProt P10275); assay: qHTS assay to identify small molecule agonists of the androgen receptor (AR) signaling pathway using the MDA cell line (AID 743040; further: nearly all actives have a fitted effect of over 20% in size; further: potency means the concentration at half of the fitted maximal effect)
In short: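 Luciferase agonist assay: 16 h compound exposure at 37C without CO2 in MDA-kb2 AR-luc cells, whose MMTV promoter responds to both AR and GR. Luminescence measured after 30 min room-temperature incubation with ONE-Glo.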

[18] = molecular target: Androgen receptor (Homo sapiens) (UniProt P10275); assay: qHTS assay to identify small molecule antagonists of the androgen receptor (AR) signaling pathway using the MDA cell line (AID 743042; further: nearly all actives have a fitted effect of over 55% in size)
In short: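 Antagonist mode: compounds plus R1881 agonist added to MDA-kb2 AR-luc cells, incubated 16 h at 37C. Luciferase reporter luminescence quantified, with multiplexed CellTiter-Fluor readout for cell viability.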

[19] = molecular target: Androgen receptor (Homo sapiens) (UniProt P10275); assay: qHTS assay to identify small molecule agonists of the androgen receptor (AR) signaling pathway (AID 743036; active means well fitted activation curve with a large enough effect in the signal ratio in the repeat runs, with a control signal flat, not every such curve was filed as active; the % refers to the signal ratio)
In short: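 Agonist activity was scored by beta-lactamase reporter fluorescence in stably transfected HEK293 cells exposed to compounds for 16 h at 37C and 5% CO2. Substrate loading took 2 h at room temperature.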

Measured: Potency

CN(C)CCN(C)CCN(C)C
not listed: [15] | [16] | [17] | [18] | [19]
inactive: all other assays above

C=CC(C)(CCC=C(C)C)OC(=O)CC (centres undefined)
not listed: [2] | [16] | [17] | [18] | [19]
inactive: all other assays above

CC1CCC(CO)CC1 (centres undefined)
not listed: [9] | [15] | [19]
inactive: all other assays above

Cc1ccnc(NS(=O)(=O)c2ccc(N)cc2)n1
not listed: [3] | [6] | [7] | [8] | [16] | [17] | [18] | [19]
inactive: all other assays above

CCCCOCCOC(=O)COc1cc(Cl)c(Cl)cc1Cl
not listed: [15]
inactive: all other assays above

CCCO[Si](OCCC)(OCCC)OCCC
not listed: [2] | [3] | [7] | [8] | [16] | [17] | [18] | [19]
inactive: all other assays above

CC(=O)OCC(=O)[C@@]1(O)[C@H](C)C[C@H]2[C@@H]3CCC4=CC(=O)C=C[C@]4(C)[C@@]3(F)[C@@H](O)C[C@@]21C
inactive: [1] | [15] | [3] | [4] | [5] | [6] | [7] | [8] | [10] | [14] | Aromatase (Homo sapiens)

NC(=O)Cc1cccc2ccccc12
inactive: [1] | [15] | [2] | [4] | [5] | [6] | [10] | [14] | Aromatase (Homo sapiens)

CC1OC1C1CCC2(C)OC2C1 (centres undefined)
not listed: [3] | [6] | [13] | [16] | [17] | [18] | [19]
inactive: all other assays above

CC1=NS(=O)(=O)c2cc(Cl)ccc2N1
inactive: [1] | [15] | [2] | [4] | [5] | [9] | [11] | [12] | [14] | Aromatase (Homo sapiens)

COC(=O)C1=C(C)NC(C)=C(C(=O)OC(C)C)C1c1cccc2nonc12 (centres undefined)
not listed: [3] | [4] | [9] | [11] | [12] | [13]
inactive: all other assays above

CN1C(C)(C)CC(O)CC1(C)C
not listed: [2] | [7] | [8] | [16] | [17] | [18] | [19]
inactive: all other assays above

CCCCN1C=CN(C)C1
not listed: [15] | [16] | [17] | [18] | [19]
inactive: all other assays above

CCOC(=O)c1ccccc1
not listed: [2] | [3] | [12] | [13] | [16] | [17] | [18] | [19]
inactive: all other assays above

CCNS(=O)(=O)c1ccc(C)cc1
not listed: [15] | [16] | [17] | [18] | [19]
inactive: all other assays above

CC(=O)O[C@@]12CO[C@@H]1C[C@H](O)[C@@]1(C)C(=O)[C@H](O)C3=C(C)[C@@H](OC(=O)[C@H](O)[C@@H](NC(=O)OC(C)(C)C)c4ccccc4)C[C@@](O)([C@@H](OC(=O)c4ccccc4)[C@H]21)C3(C)C
active: [2] 1.7 nM and 1.9 nM | [3] 0.0027 µM | [6] 29.8 nM and 106 nM | [7] 0.0298 µM
not listed: [10] | [13] | [15] | [16] | [19]
inactive: all other assays above

OCCc1ccccn1
inactive: [1] | [15] | [2] | [4] | [5] | [6] | [7] | [8] | [10] | [14] | Aromatase (Homo sapiens)

OCCCCCO
active: [12] 40.3 µM
not listed: [2] | [13] | [16] | [17] | [18] | [19]
inactive: all other assays above

CC(=O)N1C[C@H](O)C[C@H]1C(=O)O
active: [17] 26.6 µM | [12] 10.6 µM
not listed: [2] | [11] | [19]
inactive: all other assays above

O=S(=O)(O)c1cccc(S(=O)(=O)O)c1
not listed: [2] | [3] | [19]
inactive: all other assays above

CCN[C@@H]1C[C@H](N)[C@@H](OC2OC(CN)=CCC2N)[C@H](O)[C@H]1O[C@H]1OC[C@](C)(O)[C@H](NC)[C@H]1O (some centres undefined)
inactive: [1] | [15] | [3] | [4] | [5] | [6] | [7] | [8] | [10] | [14] | Aromatase (Homo sapiens)

COc1ccc2cc1Oc1cc3c(cc1OC)CC[N+](C)(C)[C@H]3Cc1ccc(cc1)Oc1c(OC)c(OC)cc3c1[C@@H](C2)[N+](C)(C)CC3
not listed: [2] | [3] | [13] | [16] | [17] | [18] | [19]
inactive: all other assays above

CCCC[N+](C)(CCCC)CCCC
not listed: [3] | [15] | [16] | [17] | [18] | [19]
inactive: all other assays above

CC1(C)[C@@H]2CC[C@@]1(C)[C@H](O)C2
inactive: [1] | [2] | [3] | [4] | [5] | [6] | [7] | [8] | [10] | [14] | Aromatase (Homo sapiens)

CC(=O)Oc1cccc(C)c1
not listed: [13] | [15] | [16] | [17] | [18] | [19]
inactive: all other assays above

Cc1ccccc1N=C(N)N=C(N)N
inactive: [1] | [2] | [3] | [4] | [5] | [6] | [7] | [8] | [10] | [14] | Aromatase (Homo sapiens)

C=C[Si](OC(C)=O)(OC(C)=O)OC(C)=O
active: [2] 61.1 µM
not listed: [3] | [13] | [15]
inactive: all other assays above

C1CCC2=NCCCN2CC1
inactive: [1] | [2] | [3] | [4] | [5] | [7] | [8] | [10] | [14] | Aromatase (Homo sapiens)

O=Cc1cccc(Br)c1
inactive: [1] | [2] | [3] | [4] | [5] | [6] | [7] | [8] | [10] | [14] | Aromatase (Homo sapiens)

COc1ccccc1OCC1CNC(=O)O1 (centres undefined)
inactive: [1] | [2] | [3] | [4] | [6] | [7] | [8] | [10] | [14] | Aromatase (Homo sapiens)

NO
inactive: [1] | [2] | [3] | [4] | [5] | [6] | [7] | [10] | [14] | Aromatase (Homo sapiens)

CCOC(=O)OC(C)OC1=C(C(=O)Nc2ccccn2)N(C)S(=O)(=O)c2ccccc21 (centres undefined)
active: [2] 1.5 µM
not listed: [3] | [10] | [12] | [15] | [16] | [17] | [18] | [19]
inactive: all other assays above

C[N+]1(C)CCCC(OC(=O)C(O)(c2ccccc2)c2ccccc2)C1 (centres undefined)
not listed: [3] | [12] | [13] | [15] | [16] | [17] | [18] | [19]
inactive: all other assays above

CCCCCCCC1CCCC1=O (centres undefined)
not listed: [3] | [15]
inactive: all other assays above

CC(=O)C1CCCCC1=O (centres undefined)
not listed: [15] | [16] | [17] | [18] | [19]
inactive: all other assays above

CCCn1cc[n+](C)c1C
inactive: [1] | [2] | [3] | [4] | [5] | [6] | [7] | [8] | [10] | [14] | Aromatase (Homo sapiens)

CCOC(=O)COc1cc(-n2ncc(C(F)(F)F)c(C)c2=O)c(F)cc1Cl
not listed: [3] | [15]
inactive: all other assays above

From PubChem BioAssay (Tox21)
